A word on the inhibition: it is the drop in the measured response relative to a control, in per cent.

“And” between values parts separate entries of the source, which are not always exact repeats. Identical values can stand only once. Among all 350,000 compounds or so, about 1,900 (0.54%) were called active.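 Rule for the calls: active = mean inhibition across replicates at least about 35%, with every replicate also reaching that limit (limit read from the data); inconclusive = only one of the two criteria met; inactive = neither criterion met.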 The entries come from a sample that favours actives as a whole. A structure can be active in one record and inactive in another.

Experimental findings from PubChem BioAssay AID686996 (Broad Institute, 2013) are described below.

The target of the experiment is Caspase-6 (Homo sapiens) (UniProt P55212). In words: human caspase-6 inhibitors, primary screen, biochemical, VEID-R110 fluorescence, single point, set 2 (AID 686996).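 Note: 0% = median of neutral control wells and 100% = no fluorescence left.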 As to conditions: purified caspase-6, Z-VEID-R110 cleavage fluorescence; at 12.5 µM; stronger effect = higher value.
Chain of Caspase-6 (Homo sapiens) (P55212 24-179 limits assumed): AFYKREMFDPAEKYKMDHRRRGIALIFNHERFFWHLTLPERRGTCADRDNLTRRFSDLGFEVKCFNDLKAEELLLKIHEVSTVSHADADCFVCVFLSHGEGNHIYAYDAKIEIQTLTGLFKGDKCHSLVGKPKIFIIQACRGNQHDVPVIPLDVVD
Chain of Caspase-6 (Homo sapiens) (P55212 194-293 limits assumed): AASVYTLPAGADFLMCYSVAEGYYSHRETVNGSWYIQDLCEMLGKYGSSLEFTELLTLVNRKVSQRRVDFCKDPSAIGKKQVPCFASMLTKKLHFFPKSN
For `CCC(=O)N1[C@H](C(=O)OC)[C@@H](CO)[C@@H]2Cn3c(ccc(-c4cccc(F)c4)c3=O)[C@@H]21`, the inhibition is -0.171% (inactive).
Turning to `Cc1cc(C)c(S(=O)(=O)NN=C2c3ccccc3[C@H]3Cc4csc[n+]4[C@@H]23)c(C)c1`, the inhibition was 85.1% (active).
For `COc1ccc(S(=O)(=O)Nc2cccc3c2O[C@@H](CN(C)C(=O)Nc2ccccc2)[C@@H](C)CN([C@@H](C)CO)C3=O)cc1`, the inhibition is -2.16% (inactive).
The value for `O=C(C[C@H]1CC[C@@H]2[C@H](COC[C@@H](O)CN2C(=O)Nc2cccc(F)c2)O1)NCc1ccccc1F` was 0.624% (inactive); that for `CNC(=O)c1ccc(CN(C)C(=O)c2cc(C3CC3)nc3c2cnn3C(C)C)cc1` was 50.4% (active).
For `C[C@H](CO)N1C[C@H](C)[C@H](CN(C)CC2CCCC2)Oc2ncc(Br)cc2C1=O` the value was 0.088% (inactive).
The value for `Cc1cc(N=Nc2ccc3ccccc3c2)ccc1O` was 2.65% (inactive); that for `COc1ccc(CN(C)C[C@@H]2Oc3ccc(NC(=O)Nc4ccc(F)cc4)cc3CC(=O)N([C@@H](C)CO)C[C@H]2C)cc1` was 3.48% (inactive).
`Cc1noc(C)c1NC(=O)Nc1ccc2c(c1)C(=O)N([C@H](C)CO)C[C@@H](C)[C@@H](CN(C)Cc1ccccc1)O2`: the inhibition is -0.453% (inactive).
For `O=C(Nc1ccncc1)c1ccc([N+](=O)[O-])cc1Cl`, the inhibition was -0.931% (inactive).
For `Cc1cc2nc3c(=O)[nH]c(=O)nc-3n(C[C@H](O)[C@H](O)[C@H](O)CO)c2cc1C` the value was -54.4% (inactive).
The value for `COc1ccc(CN(C)C[C@H]2OCCCC[C@@H](C)Oc3ccc(NS(C)(=O)=O)cc3C(=O)N([C@@H](C)CO)C[C@H]2C)cc1` was -2.66% (inactive).
As for `Cc1ccc(-c2nn(-c3ccccc3)cc2/C=C2\SC(=S)N(CCCCCC(=O)O)C2=O)o1`, the inhibition was 49.9% (active).
As for `Cc1ccc(S(=O)(=O)N/N=C(\c2ccccc2)C2CC2)cc1`, the inhibition was 8.02% (inactive).
The value for `COc1ccc(NS(=O)(=O)c2ccc(F)cc2F)cn1` was 1.04% (inactive); that for `C[C@H](NC(=O)C[C@@H]1C[C@@H]2c3cc(NC(=O)Nc4ccc(C(F)(F)F)cc4)ccc3O[C@@H]2[C@H](CO)O1)c1ccccc1` was -2.54% (inactive); that for `CCOC(=O)c1ccc(NC(=O)c2c(NCc3ccccc3)[nH]c(=O)[nH]c2=O)cc1` was 0.97% (inactive).
For `CO/N=C(\C(=O)N[C@@H]1C(=O)N2C(C(=O)O)=C(COC(C)=O)CS[C@H]12)c1csc(N)n1` (stereo in doubt), the inhibition was 13.9% (inactive) and 5.09% (inactive) and 37.7% (active).
For `CC(C)n1ncc2c(C(=O)Nc3ccc(CC#N)cc3)cc(C3CC3)nc21` the value was -2.38% (inactive); for `COc1ccc(S(=O)(=O)Nc2ccc3c(c2)CC(=O)N([C@@H](C)CO)C[C@@H](C)[C@@H](CN(C)C)O3)cc1`, 2.95% (inactive).
For `Cc1oc2c(c1C(=O)N1CCOCC1)C(=O)c1ccccc1C2=O` the value was 62.8% (active); for `Cc1cccc(S(=O)(=O)N2CC[C@@H]3[C@H]2c2cc(C#Cc4ccccc4F)ccc2N[C@@H]3CO)c1`, 4.39% (inactive).
With `CCCNC(=O)C[C@H]1C[C@@H]2c3cc(NS(=O)(=O)c4cccc(OC)c4)ccc3O[C@@H]2[C@@H](CO)O1`, the inhibition is 2.43% (inactive).
The value for `CC=Cc1ccc2n(c1=O)C[C@@H]1[C@@H](CO)[C@H](C(=O)N[C@H](C)c3ccccc3)N(C(=O)c3cnccn3)[C@H]21` (mixture of isomers) was -3.98% (inactive).
For `CC=Cc1ccc2n(c1=O)C[C@@H]1[C@@H](CO)[C@H](C(=O)NCCc3ccccc3)N(C(C)=O)[C@H]21` (mixture of isomers) the value was 61.2% (active); for `C[C@@H]1CN([C@@H](C)CO)C(=O)Cc2cc(NC(=O)CCN3CCOCC3)ccc2O[C@H]1CN(C)S(=O)(=O)c1ccccc1`, -0.675% (inactive); for `COCCNc1nc(Nc2ccccc2Cl)c2sc(-c3ccccc3)cc2n1`, 35.1% (active).
The value for `Cc1noc(C)c1NC(=O)N(C)C[C@@H]1Oc2ccc(NS(C)(=O)=O)cc2C(=O)N([C@@H](C)CO)C[C@@H]1C` was 3.77% (inactive); that for `Oc1ccc(N=Cc2c(O)ccc3ccccc23)cc1` was 36.4% (active); that for `CN(C)C(=O)c1ccc(-c2ccccc2[C@H]2[C@@H](CO)N(C(=O)C3CCCCC3)[C@H]2C#N)cc1` was -0.604% (inactive).
Consider `O=C(c1snnc1-c1ccccc1)N1CCOCC1`, for which the inhibition was -0.096% (inactive).
The value for `COc1cccc(/C=C2\SC(=S)N(CCCC(=O)N3CCOCC3)C2=O)c1` was -1.77% (inactive); that for `N#C[C@H]1[C@@H](c2ccccc2-c2ccccc2F)[C@@H](CO)N1C(=O)C1CCC1` was -2.32% (inactive); that for `O=C(C[C@@H]1CC[C@H]2[C@@H](COC[C@H](O)CN2C(=O)Nc2ccccc2)O1)NCc1ccccc1F` was -1.64% (inactive).
For `CO[C@H]1CN(C)C(=O)c2cc(NC(=O)Nc3c(C)noc3C)ccc2OC[C@@H](C)N(CCC(F)(F)F)C[C@H]1C` the value was -1.87% (inactive); for `O=C(Nc1nc2ccc([N+](=O)[O-])cc2s1)c1ccncc1`, 65.7% (active); for `COc1ccc(NS(=O)(=O)c2ccc(Oc3c(C#N)cccc3C#N)cc2)cc1`, -1.42% (inactive).
Regarding `CNC[C@@H]1OCCCC[C@@H](C)Oc2ccc(NS(C)(=O)=O)cc2C(=O)N([C@H](C)CO)C[C@@H]1C`, the inhibition was -3.75% (inactive).
`COc1ccc(C(=O)N2C[C@@H]3[C@H](c4ccccc42)[C@H](CO)N3Cc2ccc3c(c2)OCO3)cc1`: the inhibition was -0.922% (inactive).
Turning to `O=C(COC(=O)c1ccccc1O)NCc1ccco1`, the inhibition was 38.4% (active).
Regarding `N#CC1=C(N)Oc2cc(N)ccc2C1c1ccccc1` (configuration not stated), the inhibition was 37% (active).
The value for `C[C@H]1CN([C@@H](C)CO)S(=O)(=O)c2ccc(C#Cc3ccccc3)cc2O[C@@H]1CN(C)C(=O)C1CC1` was 2.82% (inactive); that for `COc1cccc(CNC(=O)[C@H]2CCCN2C(=O)[C@H]2CCCN2C(=O)C2CCCCC2)c1` was 5.61% (inactive).
Consider `COc1ccc(S(=O)(=O)Nc2cccc3c2O[C@H](CN(C)Cc2ccc4c(c2)OCO4)[C@H](C)CN([C@@H](C)CO)C3=O)cc1`, for which the inhibition was 0.634% (inactive).
The value for `COc1ccc(OC)c(/C=C/C(=O)c2ccc3c(c2)OCO3)c1` was 2% (inactive); that for `CN(C)CC(=O)N[C@H]1CC[C@H](CCNC(=O)Nc2ccc(F)cc2)O[C@H]1CO` was 2.23% (inactive).
For `C[C@@H]1CN([C@@H](C)CO)C(=O)c2cccc(NS(=O)(=O)c3ccc(Cl)cc3)c2O[C@@H]1CN(C)Cc1ccccc1`, the inhibition was 0.793% (inactive).
For `Cc1ccc(CNC(=O)C2CCN(S(=O)(=O)c3ccc4nc5c(c(C(=O)O)c4c3)CC(C)CC5)CC2)cc1` (configuration not stated) the value was 62.6% (active).
For the molecule `O=C(C[C@H]1CC[C@@H](NC(=O)Nc2ccc(F)cc2)[C@@H](CO)O1)NCCN1CCCC1`, the inhibition was -1.07% (inactive).
The value for `C/C=C/c1ccccc1[C@@H]1[C@@H](CO)N(C(=O)CN2CCOCC2)[C@H]1C#N` was -0.139% (inactive).
For `COc1ccc2c3c([nH]c2c1)[C@H](CO)N(Cc1nccs1)CC31CCN(Cc2cccnc2)CC1` the value was 1.89% (inactive).
The value for `CCC(=O)N1C[C@@H](C)[C@H](OC)CN(C)C(=O)c2cc(NC(=O)NC3CCCC3)ccc2OC[C@H]1C` was 0.917% (inactive).
For the molecule `CC(=O)N1CC2(C1)[C@H](c1ccccc1)[C@@H](CO)N2C(=O)Cc1ccccc1`, the inhibition is 0.826% (inactive).
For the molecule `C[C@@H]1CN([C@H](C)CO)C(=O)c2cc(C#CC3CC3)cnc2O[C@@H]1CN(C)Cc1ccccn1`, the inhibition is -0.477% (inactive).
For `C[C@H](CO)N1C[C@H](C)[C@H](CN(C)C(=O)Nc2cccc(Cl)c2Cl)OCc2ccccc2-c2ccccc2C1=O` the value was 0.728% (inactive).
For `O=C(Cn1cnc2ccccc21)N/N=C/c1ccco1` the value was 1.45% (inactive); for `COc1ccc(Br)cc1/C=N/Nc1ccc(S(=O)(=O)Nc2ccccc2C(=O)O)cc1[N+](=O)[O-]`, 49.3% (active); for `Cc1noc(C)c1S(=O)(=O)N(C)C[C@H]1OCCCC[C@@H](C)Oc2ccc(NC(=O)C3CCCCC3)cc2C(=O)N([C@H](C)CO)C[C@@H]1C`, -3.38% (inactive).
For `Cc1ccc(S(=O)(=O)N(C)C[C@H]2Oc3ccc(NC(=O)Nc4cccc5ccccc45)cc3CC(=O)N([C@H](C)CO)C[C@H]2C)cc1`, the inhibition was -0.526% (inactive).
The value for `O=C(O)c1cc(S(=O)(=O)Nc2ccc3cn[nH]c3c2)ccc1Br` was 43.4% (active); that for `O=C(Nc1ccc2c(c1)OCCO2)c1ccoc1` was 0.545% (inactive).
`CCCNC(=O)[C@@H]1[C@@H](CO)[C@@H]2Cn3c(ccc(-c4ccccc4F)c3=O)[C@H]1N2CC1CC1`: the inhibition is 0.74% (inactive).
The value for `O=c1nc(N/N=C/c2ccco2)cn[nH]1` was 55.7% (active); that for `O=C(C1=C[C@@H](c2ccccc2)C[C@@H](OCCCCO)O1)N1CCN(Cc2ccccc2)CC1` was -1.99% (inactive); that for `C[C@@H]1CN([C@@H](C)CO)C(=O)c2cc(C#CC3CC3)cnc2O[C@@H]1CN(C)C(=O)Cc1ccccn1` was 0.481% (inactive).
The value for `Cc1noc(C)c1NC(=O)N(C)C[C@H]1Oc2ccc(N(C)C)cc2CC(=O)N([C@H](C)CO)C[C@H]1C` was -3.82% (inactive); that for `O=S(=O)(c1ccccc1)N1[C@H](CO)[C@@H]2c3ccccc3NC[C@@H]21` was -2.35% (inactive); that for `C[C@@H](NC(=O)C[C@H]1CC[C@@H](NC(=O)Cc2ccccn2)[C@@H](CO)O1)c1ccccc1` was -7.46% (inactive).
For `Cc1nnc(SC(C)C(=O)Nc2ccc(S(=O)(=O)NC3CCCCC3)cc2)s1` (configuration not stated) the value was 3.47% (inactive); for `Cc1cc(C)c2nc(-c3ccco3)cc(C(=O)O)c2c1`, 42.1% (active).
Turning to `CCNc1ccc(C(=O)OCC(=O)N2c3ccccc3NC(=O)C2(C)C)cc1[N+](=O)[O-]`, the inhibition was -5.89% (inactive).
The value for `O=C(Nc1ccc(F)cc1)N[C@@H]1CC[C@H](CC(=O)N2CCCCC2)O[C@H]1CO` was 1.55% (inactive).
